Screens: PubChem, several laboratories
Hits are enriched below; roughly 22% of the tested compounds scored in any of these assays.
Measles CPE: protection of cells from measles virus; protection (pct of control), % at 4 µM; 140,000 compounds, 1.5% hits; AID 841; Measles virus-infected cells, CPE protection, absorbance; in the data active = protection mostly above about 24%, no sharp cut-off; inactive = mostly below about 26%
CYP2C19 inh: inhibitors of human CYP2C19; P33261; CYP2C19 Supersomes, luciferin-H EGE luminescence, 30 min; inhibition, % at 5 µM; 96,000 compounds, 21% hits; AID 778;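 active = CYP2C19 inhibition above a set limit at 5 µM in the primary screen, cut at about 50% in these data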;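 also: plate controls were negative control wells for no effect and 2.5 mM tranylcypromine positive control for full effect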
Target sequence (P33261 whole entry, looked up): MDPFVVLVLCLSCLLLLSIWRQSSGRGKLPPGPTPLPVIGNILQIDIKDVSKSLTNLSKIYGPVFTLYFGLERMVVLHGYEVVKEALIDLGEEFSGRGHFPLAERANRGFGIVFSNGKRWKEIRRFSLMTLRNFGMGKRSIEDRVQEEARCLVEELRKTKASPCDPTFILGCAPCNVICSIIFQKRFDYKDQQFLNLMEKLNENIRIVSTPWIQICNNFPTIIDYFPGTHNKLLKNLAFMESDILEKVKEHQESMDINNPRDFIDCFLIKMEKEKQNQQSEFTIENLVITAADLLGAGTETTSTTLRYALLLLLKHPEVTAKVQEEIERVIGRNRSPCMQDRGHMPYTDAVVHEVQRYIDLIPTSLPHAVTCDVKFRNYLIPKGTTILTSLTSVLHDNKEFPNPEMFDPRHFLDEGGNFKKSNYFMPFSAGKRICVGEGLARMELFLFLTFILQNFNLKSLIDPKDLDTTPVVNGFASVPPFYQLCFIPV
CYP2C19 act: increases human CYP2C19 enzyme activity; P33261; AID 1025; activation factor at 5 µM; recombinant CYP2C19, luciferin-H EGE luminescence; stronger effect = higher value; 0 = fully inhibited enzyme, 1 = untreated enzyme; 96,000 tested, under 10 active;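 active = activation factor of at least 2 at 5 µM in the primary screen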;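 also: 0 = wells with 2.5 mM tranylcypromine and 1 = vehicle-only wells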
CYP2C9 inh: inhibitors of human CYP2C9; 96,000 compounds, 20% hits; P11712; inhibition, % at 5 µM; CYP2C9 Supersomes, luciferin-H conversion, luminescence;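 active = blocking of liver enzyme CYP2C9 beyond about 50% at 5 µM, limit read from the data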
CYP2C9 act: increases human cytochrome P450 2C9 activity | activation factor at 5 µM | recombinant CYP2C9, luciferin-H conversion, luminescence; stronger effect = higher value; factor 1 = untreated enzyme, 0 = blocked | 96,000 compounds, 1.4% hits | AID 1024 | P11712;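 active = activation factor of 2 or more for CYP2C9 at a 5 µM dose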;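 also: 0 = sulfaphenazole-blocked wells and 1 = vehicle-only wells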
The depositor's hits bear a star; / = not tested or not shown.

SMILES | Measles CPE | CYP2C19 inh | CYP2C19 act | CYP2C9 inh | CYP2C9 act
COC(=O)c1c(-c2ccc(C(C)(C)C)cc2)csc1NC(=O)C1C2CCC(O2)C1C(=O)O (configuration not stated) | 10.5 | / | / | / | /
Cc1ccc(OCC(=O)N2CCN(C(=O)c3cccs3)CC2)cc1 | 7.1 | 18.2 | 0.8 | 5.7 | 0.9
Cc1ccc(Cl)cc1-c1ccc(C=Nc2ccc(N3CCOCC3)cc2)o1 | 60.2* | / | / | / | /
CC(c1cccnc1)N(C(=O)Nc1ccccc1)C1CCCCC1 (configuration not stated) | 5.8 | 10.9 | 0.9 | 10.7 | 0.9
O=C(CN1CCN(c2ccccc2)CC1)Nc1ccc(OCc2ccccc2)cc1 | 13.1 | 7.0 | 0.9 | 29.1 | 0.7
COCc1nnc(SCC(=O)NC(C)c2ccccc2)n1-c1ccccc1 (configuration not stated) | 8.2 | 59.4* | 0.4 | 55.2* | 0.4
CCOC(=O)COc1c(OC)cc(Cl)cc1C1Nc2ccccc2C(=O)N1c1cccc(C)c1 (configuration not stated) | 2.6 | 94.6* | 0.1 | 94.7* | 0.1
O=c1c2ccccc2nnn1CSc1ccc2c(c1)OCCO2 | 5.2 | 94.4* | 0.1 | 54.7* | 0.5
CCn1c(CSc2nc(C)cc(C)n2)nnc1SCC(=O)N1CCCc2ccccc21 | 17.7 | 47.4 | 0.5 | -73.7 | 1.7
Cc1ccc(S(=O)(=O)N2CCC(=O)N(CCOCc3ccc(C(F)(F)F)cc3)CC2)cc1 | 9.5 | / | / | / | /
COC(=O)c1cc(-c2ccccc2)n(CC(=O)O)c1C | 5.5 | 7.7 | 0.9 | 19.3 | 0.8
COc1ccc(NS(=O)(=O)c2ccc(S(=O)(=O)N3CCCC3)cc2)cc1 | 11.1 | 30.8 | 0.7 | 68.7* | 0.3
Cc1c(C(=O)Nn2cnnc2)oc2ccccc12 | 3.4 | 74.3* | 0.3 | 16.5 | 0.8
CCC1(C)Cc2ccccc2-c2nc(NCCO)n(-c3ccc(C)cc3)c(=O)c21 (configuration not stated) | 4.3 | 67.0* | 0.3 | 43.7 | 0.6
CC(=O)c1cccc(NC(=O)COc2cc3oc(=O)c(CC(C)O)c(C)c3cc2Cl)c1 (configuration not stated) | 7.3 | / | / | / | /
CCOC(=O)C1CCCN(S(=O)(=O)c2ccc(OC)c3ccccc23)C1 (configuration not stated) | 23.0 | 98.3* | 0 | 20.8 | 0.8
O=C(Nc1ccc(Cl)cc1)N(Cc1cccs1)Cc1cccs1 | 4.9 | 23.4 | 0.8 | 38.3 | 0.6
CCc1ccc2c(c1)[C@]1(C(=O)N2)[C@@H]2C(=O)N(Cc3ccccc3)C(=O)[C@@H]2[C@@H]2CCCN21 | 11.6 | 75.0* | 0.3 | 67.7* | 0.3
COc1ccc(OCC(=O)NC(=S)Nc2ccccc2F)cc1 | 9.9 | / | / | / | /
CCOCCn1c(SCCc2ccccc2)nc2c1c(=O)[nH]c(=O)n2C | 13.9 | 14.8 | 0.9 | 73.5* | 0.3
CCOC(=O)C1CCCCN1Cc1cccc(OC)c1OC (configuration not stated) | 2.4 | 29.7 | 0.7 | 26.9 | 0.7
Cc1nn(CC(=O)NCc2ccccc2)c(=O)c2ccccc12 | 8.7 | 26.9 | 0.7 | -168.9 | 2.7*
CC(=O)c1c(C)[nH]c(C(=O)NC2=NCCS2)c1C | 8.7 | 41.2 | 0.6 | 64.0* | 0.4
Cc1cc(Nc2ccccc2)n(C(=O)c2ccc(Cl)cc2)n1 | 43.6* | / | / | / | /
COc1ccc2nc(C)c(C(=O)NN)cc2c1 | 4.8 | / | / | / | /
SMILES | Measles CPE | CYP2C19 inh | CYP2C19 act | CYP2C9 inh | CYP2C9 act
Cc1ccc(S(=O)(=O)N2C(=S)SCC2(C)C)cc1 | 11.0 | 74.1* | 0.3 | -7.2 | 1.1
CSc1ccccc1NC(=O)Nc1ccc(Cl)cc1 | 31.2 | 85.0* | 0.2 | 52.6* | 0.5
COc1cc(NC(=O)c2cc3nc(-c4ccccc4)cc(-c4ccccc4)n3n2)cc(OC)c1OC | 3.0 | 33.0 | 0.7 | 64.5* | 0.4
O=C(CCc1nc(-c2ccccc2F)no1)NCCc1ccccc1Cl | 28.4 | 80.5* | 0.2 | 56.3* | 0.4
CCOC(=O)C1=C(C)NC(=O)NC1c1c(OCC(=O)N2CCCCC2)ccc2ccccc12 (configuration not stated) | 5.5 | 76.1* | 0.2 | 82.7* | 0.2
O=C(CCc1ccc(S(=O)(=O)NC2CCCCC2)cc1)N(Cc1ccccc1)Cc1ccccc1 | 14.7 | 69.5* | 0.3 | 88.0* | 0.1
COC(=O)[C@@H](NC(=O)NCc1ccco1)C(C)C | 20.0 | 5.7 | 0.9 | -7.6 | 1.1
O=C(NCc1ccc2c(c1)OCO2)c1cccc(F)c1 | 13.4 | 99.4* | 0 | 66.3* | 0.3
CC12CN3CC(C)(CN(C1)C3c1ccc(Br)cc1)C2=O (configuration not stated) | 11.1 | 31.9 | 0.7 | 3.6 | 1
CC(C)OC(=O)c1c2c(n3ccccc13)C(=O)c1ccccc1C2=O | 6.3 | / | / | / | /
O=C(Nc1cc2c(cc1Cl)OCCCO2)c1ccc(F)cc1 | 11.8 | / | / | / | /
COc1cc(C(=O)Nc2ccc(-c3nnc(-c4ccco4)o3)cc2)cc(OC)c1OC | 3.3 | 10.3 | 0.9 | 6.3 | 0.9
Cc1ccc(S(=O)(=O)N2CCOCC2)cc1C(=O)OCC(=O)N1CCc2ccccc2C1 | 29.5 | 74.7* | 0.3 | 78.3* | 0.2
O=C(c1ccc(Br)o1)N1CCN(c2ccc(F)cc2)CC1 | 3.0 | 95.0* | 0.1 | 23.6 | 0.8
CCn1c(C(=O)Nc2ccsc2C(=O)OC)cc2sc(Cl)cc21 | 22.1 | 6.3 | 0.9 | 19.6 | 0.8
O=C(CSc1nc2ccccc2[nH]1)Nc1ccc(F)c(F)c1 | 6.7 | 56.4* | 0.4 | 65.6* | 0.3
CCCCSc1nc(SCC(=O)NCc2ccco2)c2c3c(sc2n1)COC(C)(CC)C3 (configuration not stated) | 0.6 | 13.3 | 0.9 | 51.4* | 0.5
Cc1occc1-c1nnc(SCC(=O)Nc2ccccc2)n1C(C)c1ccccc1 (configuration not stated) | 24.1 | 88.7* | 0.1 | 96.0* | 0
O=C(NNC(=O)c1cc(-c2ccc(Cl)c(Cl)c2)nc2ccccc12)Nc1ccccc1 | 3.6 | 17.9 | 0.8 | 33.2 | 0.7
Fc1ccc(C(c2nnnn2C2CCCC2)N2CCN(Cc3ccccc3)CC2)cc1 (configuration not stated) | 5.1 | 36.5 | 0.6 | 5.9 | 0.9
Cc1cccc(Cc2c(C)nc3c(C(=O)NCc4ccco4)cnn3c2C)c1 | 13.9 | 50.2* | 0.5 | 56.5* | 0.4
Cc1cc(C)n(C(=O)c2cccc(S(=O)(=O)N3CCOCC3)c2)n1 | 14.8 | 58.9* | 0.4 | 33.9 | 0.7
NC(=O)c1c(NC(=O)c2ccccc2)sc2c1CCc1ccccc1-2 | 18.8 | 7.3 | 0.9 | -6.7 | 1.1
COc1ccccc1NC(=O)Cc1coc2cc(C)ccc12 | 18.9 | 64.0* | 0.4 | 41.9 | 0.6
O=C(COc1ccc(Br)cc1Cl)NC(=O)NCc1ccccc1 | 16.4 | / | / | / | /
CCCC(=O)Nc1nc2ccc(OCC)cc2s1 | 7.6 | 16.0 | 0.8 | 23.3 | 0.8
Cc1cc(Nc2cccc(Cl)c2)n2ncnc2n1 | 29.5* | / | / | / | /
